IMPase Li inh = IMPase inhibition in cells with lithium potentiation; CHO-M1 cells, IP1 TR-FRET (IP-One), carbachol + lithium; AID 1457; 210,000 tested, 0.35% active; Potency, µM (highest dose often 59.4 µM), most hits filed as inhibitors; active means well fitted curve in the direction sought with a large enough effect; inconclusive means small, poorly fitted or top-dose-only effect, or another doubt; inactive means no such curve, though single readings can be large; an effect the other way counts as inactive or inconclusive;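 further: IP1 builds up when IMPase is blocked and the TR-FRET signal falls; nearly all actives have a fitted effect of over 50% in size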
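CHO-M1, 2000 cells/well, 16–30 h culture; cpd + low Li+, 30 min 37C; lysis with d2-IP1/Eu-anti-IP1 Ab, 10 min RT; TR-FRET 665/620 ratio and 620 channel; AC50 via Hill.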
HPGD inh = HPGD (human) dehydrogenase inhibition. AID 894. Potency, µM, most hits filed as inhibitors. 150,000 tested, 4.3% active. purified HPGD, NADH fluorescence kinetic, PGE2 substrate
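20 nM HPGD preincubated 15 min at room temperature with compound in 50 mM Tris-HCl pH 8, 0.01% Tween 20. Started with 1 mM NAD+ and 30 uM prostaglandin E2; NADH fluorescence (360/450 nm) read 5 times over 30-s intervals, last minus first.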
IMPase cell inh = membrane-permeable compound that blocks inositol monophosphatase; CHO-M1 cells, IP1 accumulation, HTRF TR-FRET ratio; inhibition (IP1 accumulation), % at 46.1 µM; 120,000 tested, under 10 active; P97697; active means well fitted curve in the direction sought with a large enough effect in the signal ratio, not every such curve was filed as active; inconclusive means small, poorly fitted or top-dose-only effect, or a change in a side signal; inactive means no such curve, though single readings can be large or run the other way; the % refers to the signal ratio;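 further: cells stimulated with carbachol in lithium chloride buffer; higher means more IMPase inhibition seen as more IP1 and lower FRET ratio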
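CHO-M1 cells (CHO stably expressing M1 receptor), compound up to 46 uM final, stimulated with carbachol (50 uM as added) in buffer with 50mM LiCl, pH 7.4, 30 min at 37C. Cytosolic IP1 read by TR-FRET; AC50 from Hill fits.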
PNC assembly inh = perinucleolar compartment assembly inhibition; 140,000 tested, 3.1% active; activity change (PNC), negative = inhibition, % at 10 µM; PC3M PTB-GFP, PNC prevalence imaging, 16 h; active compounds read low;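 active means readout at or below -70, meaning at least 70% loss of cells showing the perinucleolar compartment, a nuclear body marking cancer cells; inconclusive means readout between -30 and a set limit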
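Compounds are pinned in duplicate onto adhered PC3M cells stably expressing GFP-tagged PTB and incubated 16 h at 37 C. Cells are then fixed, nuclei stained with Hoechst, and PNC-positive cells counted.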
ALDH1A1 inh = ALDH1A1 (human) enzyme inhibition; Potency, µM (highest dose often 75.3 µM), most hits filed as inhibitors; 220,000 tested, 7.3% active; P00352; Purified ALDH1A1, NADH fluorescence, propionaldehyde substrate
Target sequence (P00352 whole entry, looked up): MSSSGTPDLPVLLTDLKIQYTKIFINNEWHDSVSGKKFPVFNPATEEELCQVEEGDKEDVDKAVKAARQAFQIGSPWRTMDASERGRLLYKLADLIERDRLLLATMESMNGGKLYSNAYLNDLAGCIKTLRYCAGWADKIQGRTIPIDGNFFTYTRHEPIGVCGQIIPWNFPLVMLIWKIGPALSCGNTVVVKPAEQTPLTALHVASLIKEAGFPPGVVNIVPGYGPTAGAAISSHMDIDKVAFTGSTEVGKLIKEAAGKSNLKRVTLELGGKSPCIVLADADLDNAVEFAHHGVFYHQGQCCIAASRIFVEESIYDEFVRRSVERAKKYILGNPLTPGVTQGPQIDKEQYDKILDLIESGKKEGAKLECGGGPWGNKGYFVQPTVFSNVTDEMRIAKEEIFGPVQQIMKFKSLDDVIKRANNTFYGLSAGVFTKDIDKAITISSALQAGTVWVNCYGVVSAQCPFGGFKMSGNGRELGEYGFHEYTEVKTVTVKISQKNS
ALOX12 inhib = 12-hLO (ALOX12) enzyme inhibition. P18054. Potency, µM (doses to about 57.1 µM), most hits filed as inhibitors. 150,000 tested, 0.12% active. purified 12-hLO, xylenol orange hydroperoxide absorbance; active means well fitted curve in the direction sought with a large enough effect; inconclusive means small, poorly fitted or top-dose-only effect, or another doubt; inactive means no such curve, though single readings can be large; an effect the other way counts as inactive or inconclusive; further: nearly all actives have a fitted effect of over 55% in size
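Hydroperoxide output read as Fe(III)-xylenol orange absorbance, 573-to-405 nm ratio, after 30 min reaction with 40 uM arachidonic acid. Enzyme: 150 nM purified human 12hLO, 15 min compound preincubation; 25 mM Hepes pH 7.0, room temperature.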
Large screens that a line does not name were inactive. In the library only some 11% were active in any assay of this set; here they are far more common. Unless noted, the call rests on the fitted dose curve; in most records, active means well fitted inhibition curve with a large enough effect (not every such curve was filed as active); inconclusive means small, poorly fitted or top-dose-only effect, or another doubt; inactive means no such curve, though single readings can be large or run the other way.

CCCN1CCN(C(=O)Nc2ccc(C(=O)OCC)cc2)CC1	none
O=Cc1ccc(-c2ccc(F)cc2)o1	ALDH1A1 inh 1.41µM (no result: HPGD inh, IMPase cell inh, PNC assembly inh, ALOX12 inhib)
O=c1oc(-c2ccc(F)cc2)nc2ccsc12	PNC assembly inh -111
COc1ccc(NC(=O)c2ccc(Br)o2)cc1	none (no result: IMPase cell inh)
COc1ccccc1/C=C/C=N/NC(=O)c1cc(-c2ccc(C)o2)[nH]n1	none (no result: IMPase Li inh, HPGD inh, IMPase cell inh, PNC assembly inh, ALOX12 inhib)
O=C(O)c1cc(=O)c2cccc(O)c2[nH]1	none (no result: IMPase cell inh, PNC assembly inh)
CCOC(=O)c1nc(C)sc1-c1ccnn1S(=O)(=O)c1ccc(C)cc1	ALDH1A1 inh 3.2µM (no result: IMPase Li inh, HPGD inh, IMPase cell inh, PNC assembly inh, ALOX12 inhib)
Cc1ccc2c(c1)C(=O)OC(C(=O)Nc1ncc(Cc3ccc(C(C)C)cc3)s1)C2 (stereo not drawn)	none (no result: IMPase Li inh, HPGD inh, PNC assembly inh, ALDH1A1 inh, ALOX12 inhib)
Fc1ccccc1-c1nc(-c2ccccc2)no1	PNC assembly inh -100.0
COc1ccc(Oc2ncc3ncc(=O)n(CCc4ccccc4)c3n2)cc1	IMPase Li inh inconclusive, ALDH1A1 inh 0.89µM (no result: IMPase cell inh, PNC assembly inh)
COc1ccccc1CN1CCC2(CC1)CCN(C(=O)c1ccncc1)CC2	none (no result: IMPase cell inh, PNC assembly inh)
O=C(Oc1ccc(C(=S)N2CCOCC2)cc1Br)c1ccccc1F	HPGD inh 32µM, ALDH1A1 inh 25µM (no result: IMPase cell inh)
COCCOC(=O)c1[nH]c2c(c1C)C(=O)CC(c1ccc(N(C)C)cc1)C2 (stereo not drawn)	PNC assembly inh inconclusive, ALDH1A1 inh 14µM
CN(C)/C=N/c1c(C#N)nnn1Cc1ccccc1	HPGD inh 20µM, PNC assembly inh inconclusive, ALDH1A1 inh inconclusive
O=C(O)CC12CC3CC(C1)CC(n1cncn1)(C3)C2	none (no result: HPGD inh, IMPase cell inh, PNC assembly inh, ALOX12 inhib)
Cc1ccc(NC(=O)CSc2nc3ccc(Br)cc3[nH]2)c(C)c1	none (no result: IMPase Li inh, HPGD inh, PNC assembly inh, ALDH1A1 inh, ALOX12 inhib)
CNC(=O)c1c(N)sc2c1CCCCC2	HPGD inh 32µM, PNC assembly inh inconclusive, ALDH1A1 inh 25µM
COc1ccc(CCNC(=O)CN(c2ccc(C)cc2)S(=O)(=O)c2ccc(OC)cc2)cc1	none (no result: IMPase Li inh, HPGD inh, PNC assembly inh, ALDH1A1 inh, ALOX12 inhib)
NC(=O)C1(N2CCCCC2)CCN(C(=S)NCCc2ccccc2)CC1	none (no result: HPGD inh, IMPase cell inh, PNC assembly inh, ALOX12 inhib)
O=C(NCc1ccccc1)C(=O)NCC1COc2ccccc2O1 (stereo not drawn)	ALDH1A1 inh inconclusive
Cc1ccc(C(=O)NC(=S)Nc2ccc(NC(=O)c3cccc(Cl)c3)cc2)cc1	PNC assembly inh inconclusive
CN(C)C=Nc1ncc2c3ccccc3n(Cc3ccccc3)c2c1C#N	HPGD inh inconclusive, ALDH1A1 inh inconclusive
COc1ccc(CC(=O)Nc2nnc(C(C)C)s2)cc1OC	none (no result: HPGD inh, IMPase cell inh, PNC assembly inh, ALOX12 inhib)
Cc1ccc(C(=O)Nc2nnc(NC(=S)Nc3ccccc3)s2)cc1	ALDH1A1 inh 22µM (no result: HPGD inh, IMPase cell inh, PNC assembly inh, ALOX12 inhib)
CN(c1ccc(C(=O)NCc2cccnc2)cc1)S(C)(=O)=O	PNC assembly inh -100
CCc1ccccc1N(C1=NCCCS1)S(=O)(=O)c1ccc(C(C)(C)C)cc1	PNC assembly inh inconclusive, ALDH1A1 inh 0.79µM (no result: IMPase cell inh)
C/C(=N\Nc1ccc(Cl)cc1)c1ccccn1	PNC assembly inh inconclusive, ALDH1A1 inh inconclusive, ALOX12 inhib inconclusive
Cc1ccccc1C(=O)NC(=S)NCc1cccnc1	none (no result: HPGD inh, IMPase cell inh, PNC assembly inh, ALOX12 inhib)
Cn1c(=O)c(=O)n(C)c2cc(S(=O)(=O)Nc3ccc4c(c3)OCCO4)ccc21	HPGD inh 25.1µM, PNC assembly inh inconclusive
CNc1ccc(Br)cc(C(=O)/C=C/c2cccc(OC)c2)c1=O	HPGD inh 7.94µM, ALDH1A1 inh 14.1µM
Cc1noc(C)c1-c1nccc(NCc2ccccc2)n1	none (no result: HPGD inh, IMPase cell inh, PNC assembly inh, ALOX12 inhib)
C=CCn1c(SCCCc2ccccc2)nc2c1c(=O)[nH]c(=O)n2C	HPGD inh inconclusive, ALDH1A1 inh inconclusive
Cc1ccc(CNC(=O)CCCCn2c(=O)c3ccccc3n(Cc3c(C)cc(C)cc3C)c2=O)cc1	none (no result: IMPase Li inh, HPGD inh, PNC assembly inh, ALDH1A1 inh, ALOX12 inhib)
CCc1nc(OCc2ccco2)c2sc3nc4c(cc3c2n1)COC(C)(C)C4	ALDH1A1 inh inconclusive
COc1cccc(CN(C)CC(=O)Nc2sc3c(c2C#N)CCC3)c1OC	ALDH1A1 inh 25µM (no result: HPGD inh, IMPase cell inh, PNC assembly inh, ALOX12 inhib)
CCCN1CCC(=NNC(=O)c2ccc(Br)o2)CC1	ALDH1A1 inh 13µM

Bioassay records deposited in PubChem by National Center for Advancing Translational Sciences (NCATS).
